Experimental data reported in publication PMC4336329 (PLoS ONE, 2015).
The whole screen tested about 310,000 compounds, of which about 14,000 (4.5%) showed an effect of 50% or more. Effects have a minus sign here. This is one part of a sample in which strong results are shown more often than they occur.

Molecular target: human ether-à-go-go-related gene (hERG) potassium channel (human, UniProt Q12809)
Assay: primary screen, population patch clamp on CHO cells stably expressing hERG; higher = less effect of the substance
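Note: peak tail current of the secondary pulse compared with the same well before compound.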

Chain of human ether-à-go-go-related gene (hERG) potassium channel (Q12809 whole entry, looked up): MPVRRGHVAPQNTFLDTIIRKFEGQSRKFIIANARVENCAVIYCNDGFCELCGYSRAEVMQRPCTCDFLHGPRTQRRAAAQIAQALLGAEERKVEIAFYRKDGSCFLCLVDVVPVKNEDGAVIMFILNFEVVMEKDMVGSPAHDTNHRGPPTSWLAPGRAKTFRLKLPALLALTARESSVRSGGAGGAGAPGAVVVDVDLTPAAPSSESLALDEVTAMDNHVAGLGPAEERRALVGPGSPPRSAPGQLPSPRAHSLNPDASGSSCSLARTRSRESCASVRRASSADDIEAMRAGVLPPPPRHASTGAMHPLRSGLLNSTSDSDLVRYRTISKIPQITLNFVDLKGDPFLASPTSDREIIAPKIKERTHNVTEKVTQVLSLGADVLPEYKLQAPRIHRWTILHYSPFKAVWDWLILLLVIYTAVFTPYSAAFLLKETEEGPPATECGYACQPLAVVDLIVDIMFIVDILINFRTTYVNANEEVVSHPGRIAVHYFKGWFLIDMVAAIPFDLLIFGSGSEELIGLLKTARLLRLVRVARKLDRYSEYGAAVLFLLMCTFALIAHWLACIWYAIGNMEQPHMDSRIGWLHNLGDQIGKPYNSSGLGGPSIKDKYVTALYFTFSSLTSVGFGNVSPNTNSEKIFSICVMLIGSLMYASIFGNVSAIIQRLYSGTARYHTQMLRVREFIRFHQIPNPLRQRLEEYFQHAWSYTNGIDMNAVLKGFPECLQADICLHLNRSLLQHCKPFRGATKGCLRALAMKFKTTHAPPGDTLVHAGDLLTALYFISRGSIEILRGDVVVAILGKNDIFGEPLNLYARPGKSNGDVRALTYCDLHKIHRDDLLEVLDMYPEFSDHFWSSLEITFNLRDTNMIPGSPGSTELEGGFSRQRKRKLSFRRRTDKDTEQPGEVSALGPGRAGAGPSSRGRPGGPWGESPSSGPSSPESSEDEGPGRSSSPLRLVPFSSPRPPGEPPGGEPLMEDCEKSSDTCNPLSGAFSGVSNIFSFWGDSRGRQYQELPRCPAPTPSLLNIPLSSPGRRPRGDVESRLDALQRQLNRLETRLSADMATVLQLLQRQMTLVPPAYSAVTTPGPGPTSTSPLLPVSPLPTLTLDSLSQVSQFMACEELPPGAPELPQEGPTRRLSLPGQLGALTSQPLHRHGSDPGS

SMILES | hERG current change (%, negative = inhibition) at 10uM [%]
Cc1ccc(NS(=O)(=O)c2cc(C(=O)NCc3ccccn3)ccc2Cl)cc1C | -47
O=C(c1ccco1)N1CCN(Cc2cc(=O)c(OCc3c(F)cccc3Cl)co2)CC1 | -58
COc1ccc(N(CC(O)Cn2cnc3ccccc32)S(=O)(=O)c2ccc(C)cc2)cc1 (centres unmarked) | -58
Cc1ccc(S(=O)(=O)NCC(=O)N/N=C/c2ccc(Cl)cc2)cc1 | -3.55
CC1CCC(C(C)C)C(OCC(O)CNC(C)c2ccccc2)C1.Cl (centres unmarked) | 0.875
CCOC(=O)c1cc(NC(=O)COc2ccc([N+](=O)[O-])cc2)cc(C(=O)OCC)c1 | -12.9
CC1(C)CC(=O)C(C=NCCN2CCN(C(=O)Cc3ccc(Cl)cc3)CC2)=C(O)C1 | -62
CC1CCCCC1NC(=O)Cn1cc([N+](=O)[O-])ccc1=O (centres unmarked) | 7.67
O=C(CN1C(=O)COc2ccccc21)NCCN1CCOCC1 | 11.3
O=C(c1ccco1)N1CCN(c2nnc(-c3ccccc3)c3ccccc23)CC1 | -75.8
C=C1c2ccccc2NC(=S)N1Cc1ccc2c(c1)OCO2 | 27.5
COc1cc(NC(=S)NCCSc2ccc(C)cc2)cc(OC)c1 | -1.01
O=C(CN1CCCC1)Nc1ccccc1Sc1ccccc1 | -13.5
COc1ccc(Cc2nc3ccc(C(=O)N(C)CCn4ccnc4)cc3o2)cc1OC | 15.5
CCCc1cc(=O)oc2cc(OCC(=O)N3CCC(C(=O)O)(c4ccccc4)CC3)ccc12 | 6.41
O=C(NCCCn1ccnc1)c1cn(-c2ccccc2)nc1-c1ccc(F)cc1 | -64

SMILES | hERG current change (%, negative = inhibition) at 10uM [%]
COc1cccc(NC(=O)CN(c2ccc3c(c2)OCO3)S(C)(=O)=O)c1 | 3.07
COc1ccc(-c2csc3ncnc(N4CCN(CCO)CC4)c23)cc1 | -1.12
Cc1ccccc1C(=O)Nc1c(C(=O)N(CCN(C)C)Cc2ccco2)oc2ccccc12 | -79.7
CC(C)[C@H](NC(=O)c1ccc(F)cc1)C(=O)N(C)Cc1cccs1 | -13.8
Cc1nc(SCC(=O)N2CCOCC2)c2c(=O)n(C)c(=O)n(C)c2n1 | 0.699
CC(OC(=O)c1cccs1)C(=O)NC1CCCCC1C (centres unmarked) | -66.7
CCOc1ccc(/C=C/C(=O)N(CC)CC(=O)NCc2cccs2)cc1OC | -28.3
COc1cccc(CN2CCCC(CNC(=O)c3ccc(F)cc3)C2)c1OC (centres unmarked) | -49.1
CC(=O)c1ccc(OCC(O)CN2CCN(CCN3C(=O)c4cccc5cccc(c45)C3=O)CC2)cc1.Cl (centres unmarked) | -34.1
CCc1nnc(NC(=O)c2cc([N+](=O)[O-])ccc2N2CCOCC2)s1 | -15
CCOC(=O)C1CCN(C(=S)Nc2cc(OC)c(OC)cc2C(=O)OC)CC1 | -10.9
COc1ccc(CNC(=O)N2CCN(c3ccc(F)cc3)CC2)cc1 | -6.24
Cc1ccc(CN2CC(C(=O)OCc3ccccc3Cl)CC2=O)cc1 (centres unmarked) | 0.354
CN(C)CCCN(C(=O)c1cc2ccccc2oc1=O)c1nc2c(F)cccc2s1.Cl | -41.1
O=C(C1Cc2ccccc2CN1S(=O)(=O)c1ccc(F)cc1)N1CCOCC1 (centres unmarked) | -18
COc1ccc(N2CCN(CC(=O)c3ccc(Cl)cc3)CC2)cc1 | 10.5
